These results are taken from PubChem BioAssay (NCI).

Holding throughout (assay): NCI-60 one-dose screen, 48 h (100 = growth as untreated, 0 = no growth, -100 = all killed)
Experiment [1] concerns NCI-H23 lung.
In experiment [2] the test system is NCI-H226 lung.
Experiment [3] relates to NCI-H322M lung.
The test system of experiment [4] is HOP-62 NSCLC.
Experiment [5] deals with NCI-H460 lung.
For experiment [6], the system named is HOP-92 NSCLC.
The subject of experiment [7] is NCI-H522 lung.
In experiment [8] the test system is A549/ATCC NSCLC.
Experiment [9] concerns 786-0 renal.
Experiment [10] deals with COLO 205 colon.

The panel holds about 83,000 compounds, 20% with a hit somewhere; the sample as a whole holds those more often.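 48-hour exposure, single concentration, 96-well plates; percent growth endpoint where 0 means no net growth. Active: below 10.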 Unmarked numbers belong to inactive results. Calls of active or inactive are those of the source.

On to `Cc1ccc(O)cc1Nc1nc(SCCN2CCOCC2)nc2c1cnn2CC(Cl)c1ccc(Br)cc1` (stereo not given), for which the growth in experiment [1] (10 µM unless noted) is 13.7%; in [2] (10 µM unless noted), 27.5%; in [3] (10 µM unless noted), 73.5%; in experiment [4] (10 µM unless noted), 23%; in experiment [5] (10 µM unless noted) it was 9.59% (active); in experiment [6] (10 µM unless noted), -19.8% (active). Moreover, the growth is 15.8% in experiment [7] (10 µM unless noted), -9.82% (active) in [8] (10 µM unless noted), 11.1% in experiment [9] (10 µM unless noted) and 85.9% in [10] (10 µM unless noted).

Turning to `CC/C(=C(\c1ccc(O)cc1)c1ccc(OCCN(C)C(=O)CCOCCNC(=O)c2ccc3c(c2)CN([C@@H]2CCC(=O)NC2=O)C3=O)cc1)c1ccccc1`, the growth in experiment [1] (1 µM) is 105%; in experiment [1] (10 µM), 97.2%; in experiment [2] (1 µM), 87.2%; in experiment [2] (10 µM), 66.3%; in [3] (1 µM), 101%; in experiment [3] (10 µM), 88.1%. Besides, the growth in experiment [4] (1 µM) is 95.1%; in [4] (10 µM), 94.4%; in experiment [5] (1 µM), 115%; in experiment [5] (10 µM), 114%; in [6] (1 µM), 37.9%; in experiment [6] (10 µM), 43.7%. Further, the growth in experiment [7] (1 µM) was 92.6%; in [7] (10 µM) it was 95.3%; in [8] (1 µM), 85%; in [8] (10 µM) it was 82.2%; in experiment [9] (1 µM), 96.6%; in experiment [9] (10 µM) it was 93.4%. In addition, the growth in experiment [10] (1 µM) was 95.4%; in experiment [10] (10 µM) it was 94.5%.

Regarding `Cc1cccc(/C=C/c2ccc(NC(=S)NCCCCN(C)C)cc2)c1`, the growth in experiment [1] (10 µM unless noted) is -99.7% (active); in experiment [2] (10 µM unless noted), -72.1% (active); in experiment [3] (10 µM unless noted) it was -91.1% (active); in experiment [4] (10 µM unless noted), -67.4% (active); in experiment [5] (10 µM unless noted) it was -85.5% (active); in [6] (10 µM unless noted) it was -57.2% (active). For the same compound, the growth is -73.7% (active) in [7] (10 µM unless noted), -57.9% (active) in experiment [8] (10 µM unless noted), -57.4% (active) in experiment [9] (10 µM unless noted) and -69.5% (active) in [10] (10 µM unless noted).

In the case of `N#C/C(=C/c1ccc(Cl)cc1)c1nnc(NC(=O)c2ccc(-n3c(=O)[nH]c4ccccc4c3=O)cc2)s1`, the growth in experiment [1] (10 µM unless noted) is 28.6%; in experiment [2] (10 µM unless noted), 2.1% (active); in experiment [3] (10 µM unless noted), 59.5%; in experiment [4] (10 µM unless noted), 26.6%; in [5] (10 µM unless noted), 10.1%; in experiment [6] (10 µM unless noted), 39.3%. For the same compound, the growth in [7] (10 µM unless noted) is 46.4%; in experiment [8] (10 µM unless noted), 69.8%; in [9] (10 µM unless noted) it was 48.1%; in [10] (10 µM unless noted), 68.1%.

Regarding `COc1ccc(C2=NN(C(=O)[C@H]3[C@@H](c4ccco4)c4sc(=O)[nH]c4S[C@@H]3C)C(c3ccc4ccccc4c3)C2)cc1` (stereo not given in full), the growth in [1] (10 µM unless noted) is 33.8%; in experiment [2] (10 µM unless noted) it was 29.3%; in experiment [3] (10 µM unless noted), 49.1%; in experiment [4] (10 µM unless noted) it was 59.7%; in experiment [5] (10 µM unless noted) it was 23.8%; in experiment [6] (10 µM unless noted), 29.1%. Further, the growth was 4.06% (active) in [7] (10 µM unless noted), 17.6% in experiment [8] (10 µM unless noted), 44.6% in [9] (10 µM unless noted) and 7.92% (active) in experiment [10] (10 µM unless noted).

On to `COc1cc(-c2ccc3ncnc(N4CCc5ccc(Cl)cc54)c3c2)cnc1Cl`, for which the growth is 19.9% in [1] (10 µM unless noted); 18.8% in [2] (10 µM unless noted); 15.9% in experiment [3] (10 µM unless noted); 50.2% in experiment [4] (10 µM unless noted); 12.4% in experiment [5] (10 µM unless noted); -0.319% (active) in [6] (10 µM unless noted). Further, the growth in [7] (10 µM unless noted) was 38.6%; in experiment [8] (10 µM unless noted), 34.7%; in experiment [9] (10 µM unless noted), 14.1%; in experiment [10] (10 µM unless noted), 32.1%.

Turning to `COc1c(B(O)O)cc(F)cc1-c1nc2c(F)cc3[nH]ncc3c2c2c1CCCC2`, the growth in experiment [1] (10 µM unless noted) was 5.45% (active); in experiment [2] (10 µM unless noted), 4.1% (active); in experiment [3] (10 µM unless noted), 12.6%; in experiment [4] (10 µM unless noted), 16.8%; in experiment [5] (10 µM unless noted), 2.44% (active); in experiment [6] (10 µM unless noted), 17.2%. The growth in [7] (10 µM unless noted) was 5.36% (active); in experiment [8] (10 µM unless noted), 2.51% (active); in [9] (10 µM unless noted) it was 29.2%; in experiment [10] (10 µM unless noted), -16% (active).

`CCN(C(=O)CN1C(=O)/C(=C/c2ccco2)SC1=S)C1CCS(=O)(=O)C1` (stereo not given): the growth in [1] (10 µM unless noted) is 99.9%; in experiment [2] (10 µM unless noted), 99.1%; in [3] (10 µM unless noted) it was 99.8%; in experiment [4] (10 µM unless noted), 123%; in experiment [5] (10 µM unless noted), 101%; in [6] (10 µM unless noted), 103%. For the same compound, the growth in experiment [7] (10 µM unless noted) is 47.5%; in [8] (10 µM unless noted) it was 102%; in experiment [9] (10 µM unless noted), 101%; in experiment [10] (10 µM unless noted), 120%.

For the compound `O=C(Nc1ccc(Cl)c(C(F)(F)F)c1)N1CCN(c2cc(-c3cn(-c4ccccc4)nc3-c3cccc(O)c3)ccn2)CC1`, the growth in experiment [1] (10 µM unless noted) was -27.3% (active); in experiment [2] (10 µM unless noted), -16.2% (active); in experiment [3] (10 µM unless noted) it was 14.8%; in experiment [4] (10 µM unless noted) it was 14.5%; in [5] (10 µM unless noted), 7.84% (active); in experiment [6] (10 µM unless noted) it was -2.61% (active). The growth is -17.3% (active) in experiment [7] (10 µM unless noted), 14.7% in [8] (10 µM unless noted), 8.51% (active) in [9] (10 µM unless noted) and -2.61% (active) in experiment [10] (10 µM unless noted).

Turning to `Clc1ccc(Nc2nnc(-c3c[nH]c4ccccc34)o2)cc1`, the growth in experiment [1] (10 µM unless noted) was 77.9%; in experiment [2] (10 µM unless noted), 66.7%; in experiment [3] (10 µM unless noted), 91.3%; in experiment [4] (10 µM unless noted) it was 67.8%; in experiment [5] (10 µM unless noted), 83%; in experiment [6] (10 µM unless noted), 70.9%. For the same compound, the growth in experiment [7] (10 µM unless noted) was 24.2%; in [8] (10 µM unless noted), 68.6%; in experiment [9] (10 µM unless noted), 90.1%; in experiment [10] (10 µM unless noted), 116%.

As to `CC/C(=C(/c1ccc(O)cc1)c1ccc(OCCN(C)C(=O)CCOCCNC(=O)Cc2ccc3c(c2)CN([C@@H]2CCC(=O)NC2=O)C3=O)cc1)c1ccccc1`, the growth in experiment [1] (1 µM) was 98.2%; in experiment [1] (10 µM), 92.8%; in experiment [2] (1 µM), 93.9%; in experiment [2] (10 µM) it was 47%; in experiment [3] (1 µM) it was 88.1%; in experiment [3] (10 µM) it was 67%. Also, the growth in experiment [4] (1 µM) is 82.5%; in [4] (10 µM), 52.3%; in experiment [5] (1 µM), 130%; in [5] (10 µM), 103%; in [6] (1 µM), 22.2%; in experiment [6] (10 µM), 20.8%. The growth was 92% in experiment [7] (1 µM); 91.2% in [7] (10 µM); 93.1% in experiment [8] (1 µM); 87.8% in experiment [8] (10 µM); 97.2% in experiment [9] (1 µM); 84.2% in [9] (10 µM). Besides, the growth in experiment [10] (1 µM) is 102%; in experiment [10] (10 µM), 62.3%.
